Screening results as filed in PubChem BioAssay.
Sampled rows, rich in hits. Any-hit rate of the full collection: about 2.8%.
Shn3 3UTR inh: reduction of Shn3 3'UTR firefly luciferase signal, primary screen, Schnurri-3 inhibitor project, cell-based, Clone20 osteoblasts, set 2; Clone20 osteoblast Shn3 3'UTR firefly luciferase, 24 h; inhibition, % at 12.5 µM; 0.52% of 360,000 active;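 active = mean inhibition of at least 75% with every replicate also reaching 75%; inconclusive = mean inhibition at least 75% but some replicate below; inactive = mean inhibition below 75%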;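 also: 0% = median of neutral control wells and 100% = pilot-screen positive control compound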
Peg3 prom inh-1: Peg3 promoter-driven luciferase inhibitors, primary screen, cell-based, HeLa, luciferase luminescence | HeLa PEG-Prom luciferase reporter, overnight | inhibition, % at 20 µM | 1.7% of 360,000 active;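 active = inhibition of at least 50% at 20 µM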
EBV LMP1 NFkB: EBV LMP1-driven NF-kappaB luciferase reporter inhibitors, primary screen, cell-based, luminescence, single point; LMP1-induced NF-kappaB luciferase reporter cells; inhibition, % at 12.5 µM; 0.69% of 350,000 active; AID 504558, 2011; in the data active = inhibition above about 41%; inconclusive = no clear call, values can overlap the other calls;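 also: 0% = neutral control wells and 100% = reference inhibitor control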
TRPM1 prom inh: inhibitors of MITF-dependent TRPM1 promoter reporter, primary screen, cell-based, SK-MEL-5, single point, luciferase; SK-MEL-5 TRPM1 promoter luciferase, 24 h; inhibition, % at 12.5 µM; 0.83% of 330,000 active; AID 488899, 2010;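 active = mean inhibition across replicates of 60% or more, whatever share of single replicates reaches that level; inconclusive = some that reach 60%, reason not given; inactive = mean inhibition across replicates below 60%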
PAX8 reporter: inhibitors of PAX8-driven TPO luciferase reporter, primary screen, RMG-I cells, single concentration; SteadyGlo, 24 h; AID 652154, 2013; 1.2% of 360,000 active; inhibition, % at 12.6 µM;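 active = mean replicate inhibition at least 60% with every replicate also reaching 60%; inconclusive = only one of the two criteria is met; inactive = mean below 60% and not all replicates reaching 60%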;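 also: luciferase light reporting Pax8 driven TPO promoter activity; plate controls were median of neutral control wells for no effect and mitoxantrone controls for full effect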
HIF-2a inh: HIF-2a reporter inhibitors, primary screen, luminescence, 786-0 RCC cells; AID 624352, 2012; 786-0 RCC cells HIF-2a reporter, luciferase luminescence, overnight; 0.72% of 360,000 active; inhibition, % at 18.8 µM;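 active = inhibition of the luminescence signal of 40% or more relative to plate controls, in a single-dose primary screen at 18.75 µM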
Peg3 prom inh-2: Peg3 promoter reporter inhibitors, retest, confirmation, cell-based, HeLa, luciferase reporter, single concentration; inhibition, % at 20 µM; HeLa PEG-Prom luciferase reporter, luminescence, overnight; 84% of 1,300 active; shares compounds with Peg3 prom inh-1;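 active = at 20 µM dose, 40% or more inhibition averaged across four replicates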
An asterisk follows results filed as active; ? = inconclusive; . = not tested or not shown.

SMILES	Shn3 3UTR inh	Peg3 prom inh-1	EBV LMP1 NFkB	TRPM1 prom inh	PAX8 reporter	HIF-2a inh	Peg3 prom inh-2
C[C@@H]1CCCCO[C@H](CN(C)C(=O)Nc2ccc(C(F)(F)F)cc2)[C@H](C)CN([C@H](C)CO)C(=O)c2cc(NS(=O)(=O)c3ccccc3)ccc2O1	.	.	.	.	50	.	.
Cn1c(=O)c(Oc2cc(Cl)cc(Cl)c2)nc2ccccc21	-2	68*	-8	0	.	13	36
O=C(NNC(=O)c1cccnc1SCc1cccc([N+](=O)[O-])c1)c1ccccn1	96*	55*	31	42	46	17	70*
O=C(/C=C/c1ccc(F)cc1)NC(=S)NNC(=O)c1cnccn1	89*	55*	36	21	-6	-2	40*
CCC(=O)Nc1ccc2c(c1)OC[C@@H](C)N(CC1CCOCC1)C[C@@H](C)[C@@H](OC)CN(C)C2=O	.	.	.	.	-3	.	.
O=C(N[C@H]1C=C[C@@H](CC(=O)N2CCc3ccccc3C2)O[C@H]1CO)C1CC1	.	.	.	.	4	.	.
CCCCCCn1c2c(c(=N)c3c1CCC3)CCC2	70	40	?	?	.	-4	.
CSc1ccc(CN(C)C(=O)C(Cc2ccccc2)NC(=O)c2ccccc2)cc1 (stereo not given)	17	66*	1	4	30	15	62*
COc1cccc(NC(=O)N2C[C@H](O)COC[C@H]3O[C@H](CC(=O)N(C)C)CC[C@@H]32)c1	.	.	.	.	-10	.	.
CCOC(=O)c1c(C)[nH]c(C(=O)OCC(=O)Nc2sccc2C(N)=O)c1C	82	70*	16	38	30	-27	73*
CCCCCCN1C=C/C(=C\C=C(C#N)C#N)c2ccccc21	67	56*	26	36	5	34	45*
Cc1ccc2nc(/C(C#N)=C\c3ccc([N+](=O)[O-])o3)[nH]c2c1	99*	105*	-14	92*	.	-31	84*
C[C@@H]1CCCCO[C@@H](CN(C)Cc2ccc(Cl)c(Cl)c2)[C@@H](C)CN([C@H](C)CO)C(=O)c2cc(NC(=O)Nc3ccccc3)ccc2O1	10	12	.	.	14	-11	.
Nc1cccc2nc3ccccc3cc12	-59	95*	-14	85*	.	5	99*
CC(=O)Nc1ccc(OCC(O)CNC2CCCC2)cc1 (stereo not given)	-1	0	-5	-15	.	1	.
COc1ccc(N=CC2=C(O)c3ccccc3C2=O)c(OC)c1	44	74*	57*	76*	.	55*	21
C/[N+]([O-])=C\c1coc2ccccc2c1=O	6	6	-1	10	.	4	.
CC(C)Nc1nc(NCCOc2ccccc2Cl)c2sc(-c3ccccc3)cc2n1	72	36	.	.	11	-22	.
COc1ccc(CN(C)C(=O)C(Cc2ccccc2)NC(=O)c2ccccc2)cc1F (stereo not given)	8	54*	10	4	27	18	84*
CC(=O)NC(c1ccc(C(C)C)cc1)c1ccc2cccnc2c1O (stereo not given)	92*	57*	57*	?	95*	12	70*
CC(=O)NC(c1ccccc1)c1cc([N+](=O)[O-])c2cccnc2c1O (stereo not given)	-11	61*	2	14	14	21	63*
C[C@H](CO)N1C[C@H](C)[C@H](CN(C)Cc2ccc3c(c2)OCO3)Oc2ccc(NC(=O)NC3CCCCC3)cc2CC1=O	.	.	.	.	-8	.	.
Cc1ccc(S(=O)(=O)N(C)C[C@H]2OCCCC[C@H](C)Oc3ccc(NS(=O)(=O)c4cccs4)cc3C(=O)N([C@H](C)CO)C[C@H]2C)cc1	.	.	.	.	-52	.	.
CCN(CC)S(=O)(=O)c1ccc(N=NC2=C(O)CC(C)(C)CC2=O)cc1	10	5	0	6	-2	3	.
COc1cccc(-c2cccc(-c3nc(C(=O)Nc4ccc(-c5ccccc5)cc4)cc4c3[C@H](CCO)N(S(=O)C(C)(C)C)C4)c2)c1 (stereo not given in full)	30	78*	.	.	.	0	37
SMILES	Shn3 3UTR inh	Peg3 prom inh-1	EBV LMP1 NFkB	TRPM1 prom inh	PAX8 reporter	HIF-2a inh	Peg3 prom inh-2
CC(C)(C)OC(=O)CC(S(=O)(=O)c1ccccc1)S(=O)(=O)c1ccccc1	59	82*	-4	.	86*	-80	97*
Cc1ccccc1Cn1cc(NC(=O)c2nn(C)cc2Cl)cn1	-16	-35	-2	-22	-17	-29	.
CCOC(=O)c1nnc(-c2ccc(C)cc2)nc1Sc1cccc(Cl)c1	-20	13	3	2	.	3	.
Cc1cc(C(=O)CN2C(=O)c3ccccc3S2(=O)=O)c(C)n1-c1ccccc1	61	93*	74*	81*	.	86*	93*
O=C(C[C@H]1C[C@H](C(=O)N2CCOCC2)[C@@]2(CCC3CCCC3)c3[nH]c4ccc(Cl)cc4c3CCN2C1=O)NCCN1CCOCC1	-9	50*	16	16	-4	-17	8
C[C@H](CO)N1C[C@H](C)[C@@H](CN(C)S(=O)(=O)c2ccc(F)cc2)Oc2ccc(NS(=O)(=O)c3ccc(F)cc3)cc2CC1=O	.	.	.	.	8	.	.
CC(=O)c1ccc(N(C(=O)Cc2c[nH]c3ccccc23)C(C(=O)NC2CCCCC2)c2cccs2)cc1 (stereo not given)	-7	-45	-16	-9	-13	-76	.
CC(C)CC(N)c1csc(Nc2ccc(C(=O)N(C)Cc3ccccc3)cn2)n1 (stereo not given)	35	60*	.	.	-4	11	85*
COC(=O)C[C@@H]1C=C[C@@H](NC(=O)Nc2ccc(C(F)(F)F)cc2)[C@@H](CO)O1	.	.	.	.	-1	.	.
Cc1cccc(CNc2ncnc3ccc(-c4ccoc4)cc23)c1	-6	50*	75*	1	3	6	41*
CCN1CCN(Cc2ccc(NC(=O)c3ccc(C)c(NC(=O)C4=NN(c5ccccc5)C(=O)C4)c3)cc2C(F)(F)F)CC1	12	-34	10	10	1	-13	.
O=C(NC[C@@H]1CC[C@@H]2[C@@H](CN2Cc2cccc(Cl)c2)O1)C1CCOCC1	.	.	.	.	-31	.	.
COc1cc(/C=C2\SC(=S)N(CCC(=O)N3CCCCC3)C2=O)cc(OC)c1OC	-10	68*	7	13	100*	22	47*
C[C@H]1CCCCO[C@@H](CN(C)C(=O)c2ccccc2)[C@@H](C)CN([C@@H](C)CO)C(=O)c2cc(NC(=O)c3ccncc3)ccc2O1	.	.	.	.	-2	.	.
O=C(c1cnc(N2CCN(c3ncccn3)CC2)c2ccccc12)N1CCN(c2ncccn2)CC1	36	60*	10	-5	27	7	34
